Test results: PubChem BioAssay (NCATS)
Inconclusive results are not listed. Activity calls are given as the source filed them. Calls come from the whole dose curve.

Assays:
[1] = Primary qHTS for inhibitors of SARS-S pseudo-typed particle cell entry (AID 1479145); settings: SARS-S pseudotyped particle cell entry, luciferase reporter; series mostly up to 57.1 µM; note: nearly all actives have a fitted effect of over 45% in size
[2] = Primary qHTS for Huh7 cytotoxicity: counterscreen for inhibitors of MERS-S pseudotyped particle cell entry (AID 1479147); settings: cell viability read-out; series mostly up to 57.1 µM
[3] = Primary qHTS for inhibitors of MERS-S pseudo-typed particle cell entry (AID 1479149); settings: MERS-S pseudotyped particle entry, luciferase; series mostly up to 57.1 µM; note: nearly all actives have a fitted effect of over 60% in size
[4] = Primary qHTS for Vero E6 cytotoxicity: counterscreen for inhibitors of SARS-S pseudo-typed particle cell entry (AID 1479150); settings: cell viability; series mostly up to 57.1 µM

Measured: Potency

CC(C)(O/N=C(\C(=O)N[C@@H]1C(=O)N2C(C(=O)[O-])=C(C[n+]3ccccc3)CS[C@H]12)c1csc(N)n1)C(=O)O
inactive: all assays above

O=S(=O)(O)c1ccc2nc(-c3ccccc3)[nH]c2c1
inactive: all assays above

CC(=O)Nc1ccc(OC(=O)c2ccccc2OC(C)=O)cc1
inactive: all assays above

CN1C[C@H](C(=O)N[C@]2(C)O[C@@]3(O)[C@@H]4CCCN4C(=O)[C@H](Cc4ccccc4)N3C2=O)C=C2c3cccc4[nH]cc(c34)C[C@H]21
inactive: all assays above

CC(C)=CCC1C(=O)N(c2ccccc2)N(c2ccccc2)C1=O
inactive: all assays above

CC1CCc2c(N3CCC(O)CC3)c(F)cc3c(=O)c(C(=O)O)cn1c23 (stereo not given)
inactive: all assays above

CC(=O)Nc1ccccc1
inactive: all assays above

O=C(CCOCCOCCOCCOCCC(=O)Nc1c(I)cc(I)c(C(=O)O)c1I)Nc1c(I)cc(I)c(C(=O)O)c1I
inactive: all assays above

CCOC(=O)c1ccccc1O
inactive: all assays above

NCC(=O)CCC(=O)O
inactive: all assays above

CC(C)OC(=O)OCOP(=O)(CO[C@H](C)Cn1cnc2c(N)ncnc21)OCOC(=O)OC(C)C
inactive: all assays above

CCOc1cc(OCC)c(C(=O)CCC(=O)O)cc1OCC
inactive: all assays above

CC(=O)CC/C=C(\C)CC/C=C(\C)CC/C=C(\C)CCC=C(C)C
inactive: all assays above

Cc1ccc(Cl)c(Nc2ccccc2C(=O)O)c1Cl
inactive: all assays above

NS(=O)(=O)c1cc(C(=O)O)cc(N2CCCC2)c1Oc1ccccc1
inactive: all assays above

CC(=O)Nc1c(I)c(NC(C)=O)c(I)c(C(=O)O)c1I
inactive: all assays above

CN(C)CCN(Cc1ccsc1)c1ccccn1
inactive: all assays above

NCCNCCNCCN
inactive: all assays above

COc1ccc(O)cc1
inactive: all assays above

CC1(C)O[C@@H]2C[C@H]3[C@@H]4CCC5=CC(=O)C=C[C@]5(C)[C@@H]4[C@@H](O)C[C@]3(C)[C@]2(C(=O)CO)O1
inactive: all assays above

CS(=O)(=O)c1ccc([C@@H](O)[C@@H](CF)NC(=O)C(Cl)Cl)cc1
inactive: all assays above

CC(C)(Oc1ccc(Cl)cc1)C(=O)OCCCOC(=O)C(C)(C)Oc1ccc(Cl)cc1
inactive: all assays above

Cc1oc(=O)oc1CN1CCN(c2cc3c(cc2F)c(=O)c(C(=O)O)c2n3C(C)S2)CC1 (stereo not given)
inactive: all assays above

CCCc1nc(C(C)(C)O)c(C(=O)OCc2oc(=O)oc2C)n1Cc1ccc(-c2ccccc2-c2nn[nH]n2)cc1
inactive: all assays above

CC(C(=O)O)c1ccc(/C=C2\CCCCC2=O)cc1 (stereo not given)
inactive: all assays above

CCC[C@@]1(CCc2ccccc2)CC(O)=C([C@H](CC)c2cccc(NS(=O)(=O)c3ccc(C(F)(F)F)cn3)c2)C(=O)O1
inactive: all assays above

CCOc1cc(CC(=O)N[C@@H](CC(C)C)c2ccccc2N2CCCCC2)ccc1C(=O)O
inactive: all assays above

O=c1cc(O)c(Cl)c[nH]1
inactive: all assays above

Nc1c(I)cc(I)c(C(=O)N(CCC(=O)O)c2ccccc2)c1I
inactive: all assays above

C[C@@H](CN1CC(=O)NC(=O)C1)N1CC(=O)NC(=O)C1
inactive: all assays above

Nc1ccc(S(=O)(=O)NC(=O)c2ccccc2)cc1
inactive: all assays above

O=C(O)CCCCCCCC(=O)O
inactive: all assays above

O=C(COCCOCCOCC(=O)Nc1c(I)cc(I)c(C(=O)O)c1I)Nc1c(I)cc(I)c(C(=O)O)c1I
inactive: all assays above

CC[N+](CC)(CC)CCOc1cccc(OCC[N+](CC)(CC)CC)c1OCC[N+](CC)(CC)CC
inactive: all assays above

C[C@H](CS)C(=O)N1CCC[C@H]1C(=O)O
inactive: all assays above

CC(=O)O[C@@H]1C(=O)O[C@@H]2[C@H]1OC(=O)[C@@H]2OC(C)=O
inactive: all assays above

C[N+]1(C)CCCC(OC(=O)C(O)(c2ccccc2)c2ccccc2)C1 (stereo not given)
inactive: all assays above

Cc1cc(O)c2c(O)c3c(O)cccc3cc2c1
inactive: all assays above

O=C(Oc1ccccc1)c1ccccc1O
inactive: all assays above

CN(C)CCc1c[nH]c2ccc(Cn3cncn3)cc12
inactive: all assays above

CC(=O)Oc1cccc(O)c1
inactive: all assays above

Cc1ccccc1OCC(O)CO (stereo not given)
inactive: all assays above

c1ccc(-c2nc[nH]c2-c2ccccc2)cc1
inactive: all assays above

O=C(O)c1cc(=O)c2c(OCC(O)COc3cccc4oc(C(=O)O)cc(=O)c34)cccc2o1
inactive: all assays above

Cc1c(F)c(N2CCNC(C)C2)cc2c1c(=O)c(C(=O)O)cn2C1CC1 (stereo not given)
inactive: all assays above

CN(C)CCOC(=O)C(c1ccccc1)C1(O)CCCC1 (stereo not given)
inactive: all assays above

CN=C(NC#N)NCCSCc1nc[nH]c1C
inactive: all assays above

OC[C@H]1O[C@@H](n2cnc3c2NC=NC[C@H]3O)C[C@@H]1O
inactive: all assays above

CNNCc1ccc(C(=O)NC(C)C)cc1
inactive: all assays above

O=c1[nH]c(=O)n([C@H]2CCCO2)cc1F
inactive: all assays above
